Experimental data taken from the supplement of paper PMC7156485.

Experiments:
Conditions in all cases: concentration: 10 µM; 24 h
HCC1569 [1] = assay: cell number relative to DMSO (% of DMSO); higher = more cells (less growth inhibition / toxicity)
How it was run: (§1)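 Cells were seeded at 800 per well in 384-well plates with RPMI containing 10% FBS; both HCC1569 and TDF lines were used. Compounds were added at 10 µM for 24 h at 37 °C, in triplicate, before fixation in 3.7% formaldehyde and staining with a rabbit anti-H1.0 antibody, an AlexaFluor 647 secondary and DAPI. H1.0 nuclear intensity or cell number is reported as percent of the plate control using the median of replicates, and HCC1569 values were smoothed for positional effects.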

TDF [2] = assay: as above
How it was run: as §1

TDF [3] = assay: H1.0 immunofluorescence intensity relative to DMSO (% of DMSO); higher = stronger H1.0 induction, active = 120 or more
How it was run: as §1

HCC1569 [4] = assay: H1.0 immunofluorescence intensity relative to DMSO (% of DMSO); higher = stronger H1.0 induction, active = 140 or more
How it was run: as §1
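For H1.0 immunofluorescence intensity relative to DMSO in this document: TDF is a line of transformed human dermal fibroblasts of mesenchymal origin.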
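For cell number relative to DMSO in this document: TDF denotes transformed human dermal fibroblasts of mesenchymal origin.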

Compound | cell number (HCC1569 [1]) | cell number (TDF [2]) | H1.0 immunofluorescence intensity (TDF [3]) | H1.0 immunofluorescence intensity (HCC1569 [4])
Nc1cc(-c2ccncc2)c[nH]c1=O [amrinone] | 99.8 | 105 | 100 (inactive) | 114 (inactive)
COc1cc(-c2oc3cc(O)cc(O)c3c(=O)c2O)ccc1O [Isorhamnetine] | 97.1 | 97.1 | 97.1 (inactive) | 116 (inactive)
COc1ccc2c(c1)c(CC(=O)O)c(C)n2C(=O)c1ccccc1 [1-benzoyl-5-methoxy-2-methylindole-3-acetic acid] | 101 | 104 | 96.8 (inactive) | 93.1 (inactive)
CC(C)NCC(O)COc1ccc(CC(N)=O)cc1 (stereo not drawn) [S(-)-Atenolol] | 101 | 105 | 92.2 (inactive) | 96.4 (inactive)
O=c1oc2ccccc2c(O)c1Cc1c(O)c2ccccc2oc1=O [Dicoumarol] | 99.6 | 94.5 | 99 (inactive) | 98.4 (inactive)
N[C@@H](CCCC(=O)O)C(=O)O [L-2-aminoadipic acid] | 105 | 109 | 99.8 (inactive) | 93.6 (inactive)
COC1C=COC2(C)Oc3c(C)c(O)c4c(O)c(cc(O)c4c3C2=O)NC(=O)C(C)=CC=CC(C)C(O)C(C)C(O)C(C)C(OC(C)=O)C1C (configuration not stated) | 103 | 105 | 97.7 (inactive) | 103 (inactive)
C[N+](C)(C)CCCCCC[N+](C)(C)C.[Cl-].[Cl-] [Hexamethonium dichloride] | 98 | 99.9 | 95.6 (inactive) | 87.7 (inactive)
CC(C)(C)NCC(O)c1cc(O)cc(O)c1.CC(C)(C)NCC(O)c1cc(O)cc(O)c1.O=S(=O)(O)O (configuration not stated) [Terbutaline hemisulfate] | 106 | 105 | 92.8 (inactive) | 97 (inactive)
CC(=O)N[C@@H](CS)C(=O)O [N-Acetyl-L-Cysteine] | 98.1 | 115 | 109 (inactive) | 118 (inactive)
CC(C)=CCCC(C)=CCCC(C)=CCSc1ccccc1C(=O)O [Farnesylthiosalicylic acid] | 93.9 | 99.9 | 90.7 (inactive) | 94.5 (inactive)
CC1=c2[nH]c3c(c2CCN1)C=CC(=O)C=3.Cl.O.O | 98.2 | 89 | 97.7 (inactive) | 144 (active)
COc1cc2c(c(OC)c1OC)-c1c(cc(OC)c(OC)c1OC)CC(C)C(C)C2 (stereo not drawn) [R(+)-Schisandrin A] | 105 | 103 | 91.6 (inactive) | 94.9 (inactive)
CCCCCCCCCCCCCCCC(=O)O [Hexadecanoic acid] | 97.3 | 92.6 | 104 (inactive) | 97.9 (inactive)
Cc1ccc(NC(=O)CCCCCC(=O)Nc2ccccc2N)cc1 [N~1~-(2-aminophenyl)-N~7~-(4-methylphenyl)heptanediamide] | 96.1 | 70.6 | 113 (inactive) | 214 (active)
COc1cc2c(c(OC)c1OC)-c1c(cc3c(c1OC)OCO3)C[C@H](C)[C@@](C)(O)C2 | 97.6 | 95.4 | 96.3 (inactive) | 101 (inactive)
O=C(O)CCCC=CCC1C(O)CC(O)C1C=CC(O)COc1cccc(C(F)(F)F)c1 (configuration not stated) [Fluprostenol] | 100 | 96 | 92.2 (inactive) | 97.4 (inactive)
CN(C)CCN(Cc1cccs1)c1ccccn1.Cl [Methapyrilene hydrochloride] | 112 | 95.7 | 93 (inactive) | 92.7 (inactive)
O=C(NC(NC(=S)Nc1ccc(F)c([N+](=O)[O-])c1)C(Cl)(Cl)Cl)C(c1ccccc1)c1ccccc1 (configuration not stated) | 58.2 | 58.3 | 108 (inactive) | 190 (active)
CC(=O)SCC[N+](C)(C)C.[Cl-] [Acetylthiocholine chloride] | 102 | 111 | 89.2 (inactive) | 92.5 (inactive)
CC[N+](C)(C)c1cccc(O)c1.[Cl-] [Edrophonium chloride] | 102 | 113 | 96.1 (inactive) | 95.7 (inactive)
CC(C)n1cnc2c(NCc3ccccc3)nc(NCCO)nc21 [N9-Isopropylolomoucine] | 46 | 105 | 95 (inactive) | 314 (active)
Cn1nnc2c(C(N)=O)ncn2c1=O [Temozolomide] | 105 | 91.4 | 105 (inactive) | 101 (inactive)
